Experiments:
Assay in all cases: log2 ratio of Biotin-Ahx-Ub-VS probe labelling (fragment/DMSO); higher = less target engagement (more negative = stronger competition), active = hit call of the paper (q ≤ 0.05, log2 ratio ≤ -1)
Settings in all cases: compound concentration: 200 uM; treatment time: 3 h
[1] = target: USP9X (UniProt Q93008)
In short: (§1)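 HEK293T lysate in Tris/CHAPS/IGEPAL buffer with protease inhibitors (495 µg per sample) was given fragment at 200 µM or vehicle for 3 h, in triplicate. It then received Biotin-Ahx-Ub-VS at 0.5 µM final for 1 h. Labelled DUBs were NeutrAvidin-enriched, digested with LysC and trypsin, and run by diaPASEF LC-MS/MS. Values are average log2 fragment/vehicle ratios by unpaired t-test on global-median-normalised Spectronaut quantities of proteins with ≥2 unique peptides.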

[2] = target: UniProt O00487
In short: as §1

[3] = target: UniProt O00507
In short: as §1

[4] = target: UniProt P51784
In short: as §1

[5] = target: T1, UniProt Q5T2D3
T1 sequence (whole entry): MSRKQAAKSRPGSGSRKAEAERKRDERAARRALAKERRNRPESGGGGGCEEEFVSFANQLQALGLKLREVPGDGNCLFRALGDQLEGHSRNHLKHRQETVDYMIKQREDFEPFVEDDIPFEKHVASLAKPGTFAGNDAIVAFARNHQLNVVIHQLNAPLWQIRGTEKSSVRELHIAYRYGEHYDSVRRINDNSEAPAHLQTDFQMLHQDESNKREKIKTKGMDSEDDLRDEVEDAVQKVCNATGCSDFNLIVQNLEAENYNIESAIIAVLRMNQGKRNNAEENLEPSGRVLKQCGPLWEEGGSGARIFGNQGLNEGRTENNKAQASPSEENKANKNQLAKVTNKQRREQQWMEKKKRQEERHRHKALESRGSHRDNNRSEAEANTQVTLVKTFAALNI
In short: as §1

[6] = target: T2, UniProt Q8TE49
T2 sequence (whole entry): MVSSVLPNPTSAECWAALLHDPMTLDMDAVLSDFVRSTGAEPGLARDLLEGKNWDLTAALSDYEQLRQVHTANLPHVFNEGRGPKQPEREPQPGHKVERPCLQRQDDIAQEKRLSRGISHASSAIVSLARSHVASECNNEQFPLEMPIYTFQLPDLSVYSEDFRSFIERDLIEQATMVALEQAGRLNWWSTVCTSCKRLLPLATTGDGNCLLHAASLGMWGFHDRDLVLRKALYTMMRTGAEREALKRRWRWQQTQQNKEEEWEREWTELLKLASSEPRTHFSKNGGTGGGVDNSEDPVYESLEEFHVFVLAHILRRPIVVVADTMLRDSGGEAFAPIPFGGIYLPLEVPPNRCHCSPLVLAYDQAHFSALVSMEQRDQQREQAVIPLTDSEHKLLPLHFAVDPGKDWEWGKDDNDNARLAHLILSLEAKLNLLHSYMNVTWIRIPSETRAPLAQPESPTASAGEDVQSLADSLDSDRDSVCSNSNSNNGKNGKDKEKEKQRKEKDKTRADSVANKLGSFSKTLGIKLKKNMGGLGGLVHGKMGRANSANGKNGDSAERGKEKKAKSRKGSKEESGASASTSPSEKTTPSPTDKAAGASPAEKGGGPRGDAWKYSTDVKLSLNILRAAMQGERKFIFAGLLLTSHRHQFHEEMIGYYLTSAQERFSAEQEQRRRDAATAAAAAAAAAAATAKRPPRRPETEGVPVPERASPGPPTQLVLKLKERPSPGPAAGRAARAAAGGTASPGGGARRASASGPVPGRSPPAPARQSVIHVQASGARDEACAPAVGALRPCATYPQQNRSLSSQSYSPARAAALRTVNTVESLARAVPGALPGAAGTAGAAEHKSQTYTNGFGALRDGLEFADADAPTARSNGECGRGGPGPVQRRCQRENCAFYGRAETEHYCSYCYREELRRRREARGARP
In short: as §1

[7] = target: T3, UniProt Q9P2H5
T3 sequence (whole entry): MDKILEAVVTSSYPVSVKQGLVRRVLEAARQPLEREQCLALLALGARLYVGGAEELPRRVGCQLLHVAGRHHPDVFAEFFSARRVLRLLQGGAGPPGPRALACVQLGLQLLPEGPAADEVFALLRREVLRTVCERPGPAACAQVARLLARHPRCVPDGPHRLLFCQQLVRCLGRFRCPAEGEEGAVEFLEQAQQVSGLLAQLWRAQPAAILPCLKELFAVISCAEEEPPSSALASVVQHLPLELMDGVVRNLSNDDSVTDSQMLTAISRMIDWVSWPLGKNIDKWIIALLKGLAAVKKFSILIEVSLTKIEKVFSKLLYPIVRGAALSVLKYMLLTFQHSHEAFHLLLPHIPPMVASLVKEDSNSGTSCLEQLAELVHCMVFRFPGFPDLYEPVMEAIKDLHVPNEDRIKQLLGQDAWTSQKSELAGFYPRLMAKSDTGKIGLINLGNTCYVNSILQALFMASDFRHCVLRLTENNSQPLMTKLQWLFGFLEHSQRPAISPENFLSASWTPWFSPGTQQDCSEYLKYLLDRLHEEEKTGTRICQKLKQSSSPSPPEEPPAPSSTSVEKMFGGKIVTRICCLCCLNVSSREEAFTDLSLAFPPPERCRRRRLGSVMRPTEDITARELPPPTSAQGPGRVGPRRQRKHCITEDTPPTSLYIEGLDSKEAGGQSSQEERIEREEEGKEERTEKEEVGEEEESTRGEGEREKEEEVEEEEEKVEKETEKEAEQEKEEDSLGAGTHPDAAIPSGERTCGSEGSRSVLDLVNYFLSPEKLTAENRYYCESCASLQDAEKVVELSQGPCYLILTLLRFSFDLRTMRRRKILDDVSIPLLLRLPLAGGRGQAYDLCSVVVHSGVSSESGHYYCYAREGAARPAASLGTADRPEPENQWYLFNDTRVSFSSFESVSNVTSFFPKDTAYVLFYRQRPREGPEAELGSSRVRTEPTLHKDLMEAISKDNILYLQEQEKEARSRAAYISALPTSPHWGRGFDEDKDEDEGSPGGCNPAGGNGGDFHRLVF
In short: as §1

[8] = target: T4, UniProt Q9UGI0
T4 sequence (whole entry): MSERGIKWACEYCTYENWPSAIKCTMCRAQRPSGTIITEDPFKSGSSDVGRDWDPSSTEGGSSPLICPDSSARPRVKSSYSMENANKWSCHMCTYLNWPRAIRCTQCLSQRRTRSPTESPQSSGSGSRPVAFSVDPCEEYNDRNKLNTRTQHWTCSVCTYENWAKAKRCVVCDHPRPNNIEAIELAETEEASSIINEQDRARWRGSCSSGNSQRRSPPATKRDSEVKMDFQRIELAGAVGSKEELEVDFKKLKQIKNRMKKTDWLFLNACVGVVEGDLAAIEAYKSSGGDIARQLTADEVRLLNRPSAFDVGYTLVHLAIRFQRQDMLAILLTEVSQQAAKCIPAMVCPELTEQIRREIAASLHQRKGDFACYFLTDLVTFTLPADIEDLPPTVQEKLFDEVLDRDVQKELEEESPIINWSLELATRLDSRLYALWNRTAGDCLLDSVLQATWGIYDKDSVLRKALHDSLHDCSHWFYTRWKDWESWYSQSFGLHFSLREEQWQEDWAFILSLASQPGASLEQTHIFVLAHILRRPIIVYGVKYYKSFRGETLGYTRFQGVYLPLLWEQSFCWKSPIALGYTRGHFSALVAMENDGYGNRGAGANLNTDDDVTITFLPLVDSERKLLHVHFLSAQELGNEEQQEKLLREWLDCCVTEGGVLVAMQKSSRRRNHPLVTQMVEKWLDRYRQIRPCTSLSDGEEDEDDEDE
In short: as §1

[9] = target: T5, YOD1 (UniProt Q5VVQ6)
T5 sequence (whole entry): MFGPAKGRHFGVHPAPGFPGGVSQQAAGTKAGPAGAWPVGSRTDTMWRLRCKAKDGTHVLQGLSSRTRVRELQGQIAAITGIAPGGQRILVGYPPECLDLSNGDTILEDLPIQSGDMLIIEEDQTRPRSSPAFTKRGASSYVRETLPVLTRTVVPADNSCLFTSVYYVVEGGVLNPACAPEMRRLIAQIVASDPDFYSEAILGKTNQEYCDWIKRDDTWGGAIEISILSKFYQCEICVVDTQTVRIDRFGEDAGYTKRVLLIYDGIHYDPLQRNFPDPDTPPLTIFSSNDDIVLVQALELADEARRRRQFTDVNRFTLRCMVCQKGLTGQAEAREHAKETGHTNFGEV
In short: as §1

Measured: log2 ratio of Biotin-Ahx-Ub-VS probe labelling

Chain of USP9X (Q93008 whole entry, the tested form may be a part): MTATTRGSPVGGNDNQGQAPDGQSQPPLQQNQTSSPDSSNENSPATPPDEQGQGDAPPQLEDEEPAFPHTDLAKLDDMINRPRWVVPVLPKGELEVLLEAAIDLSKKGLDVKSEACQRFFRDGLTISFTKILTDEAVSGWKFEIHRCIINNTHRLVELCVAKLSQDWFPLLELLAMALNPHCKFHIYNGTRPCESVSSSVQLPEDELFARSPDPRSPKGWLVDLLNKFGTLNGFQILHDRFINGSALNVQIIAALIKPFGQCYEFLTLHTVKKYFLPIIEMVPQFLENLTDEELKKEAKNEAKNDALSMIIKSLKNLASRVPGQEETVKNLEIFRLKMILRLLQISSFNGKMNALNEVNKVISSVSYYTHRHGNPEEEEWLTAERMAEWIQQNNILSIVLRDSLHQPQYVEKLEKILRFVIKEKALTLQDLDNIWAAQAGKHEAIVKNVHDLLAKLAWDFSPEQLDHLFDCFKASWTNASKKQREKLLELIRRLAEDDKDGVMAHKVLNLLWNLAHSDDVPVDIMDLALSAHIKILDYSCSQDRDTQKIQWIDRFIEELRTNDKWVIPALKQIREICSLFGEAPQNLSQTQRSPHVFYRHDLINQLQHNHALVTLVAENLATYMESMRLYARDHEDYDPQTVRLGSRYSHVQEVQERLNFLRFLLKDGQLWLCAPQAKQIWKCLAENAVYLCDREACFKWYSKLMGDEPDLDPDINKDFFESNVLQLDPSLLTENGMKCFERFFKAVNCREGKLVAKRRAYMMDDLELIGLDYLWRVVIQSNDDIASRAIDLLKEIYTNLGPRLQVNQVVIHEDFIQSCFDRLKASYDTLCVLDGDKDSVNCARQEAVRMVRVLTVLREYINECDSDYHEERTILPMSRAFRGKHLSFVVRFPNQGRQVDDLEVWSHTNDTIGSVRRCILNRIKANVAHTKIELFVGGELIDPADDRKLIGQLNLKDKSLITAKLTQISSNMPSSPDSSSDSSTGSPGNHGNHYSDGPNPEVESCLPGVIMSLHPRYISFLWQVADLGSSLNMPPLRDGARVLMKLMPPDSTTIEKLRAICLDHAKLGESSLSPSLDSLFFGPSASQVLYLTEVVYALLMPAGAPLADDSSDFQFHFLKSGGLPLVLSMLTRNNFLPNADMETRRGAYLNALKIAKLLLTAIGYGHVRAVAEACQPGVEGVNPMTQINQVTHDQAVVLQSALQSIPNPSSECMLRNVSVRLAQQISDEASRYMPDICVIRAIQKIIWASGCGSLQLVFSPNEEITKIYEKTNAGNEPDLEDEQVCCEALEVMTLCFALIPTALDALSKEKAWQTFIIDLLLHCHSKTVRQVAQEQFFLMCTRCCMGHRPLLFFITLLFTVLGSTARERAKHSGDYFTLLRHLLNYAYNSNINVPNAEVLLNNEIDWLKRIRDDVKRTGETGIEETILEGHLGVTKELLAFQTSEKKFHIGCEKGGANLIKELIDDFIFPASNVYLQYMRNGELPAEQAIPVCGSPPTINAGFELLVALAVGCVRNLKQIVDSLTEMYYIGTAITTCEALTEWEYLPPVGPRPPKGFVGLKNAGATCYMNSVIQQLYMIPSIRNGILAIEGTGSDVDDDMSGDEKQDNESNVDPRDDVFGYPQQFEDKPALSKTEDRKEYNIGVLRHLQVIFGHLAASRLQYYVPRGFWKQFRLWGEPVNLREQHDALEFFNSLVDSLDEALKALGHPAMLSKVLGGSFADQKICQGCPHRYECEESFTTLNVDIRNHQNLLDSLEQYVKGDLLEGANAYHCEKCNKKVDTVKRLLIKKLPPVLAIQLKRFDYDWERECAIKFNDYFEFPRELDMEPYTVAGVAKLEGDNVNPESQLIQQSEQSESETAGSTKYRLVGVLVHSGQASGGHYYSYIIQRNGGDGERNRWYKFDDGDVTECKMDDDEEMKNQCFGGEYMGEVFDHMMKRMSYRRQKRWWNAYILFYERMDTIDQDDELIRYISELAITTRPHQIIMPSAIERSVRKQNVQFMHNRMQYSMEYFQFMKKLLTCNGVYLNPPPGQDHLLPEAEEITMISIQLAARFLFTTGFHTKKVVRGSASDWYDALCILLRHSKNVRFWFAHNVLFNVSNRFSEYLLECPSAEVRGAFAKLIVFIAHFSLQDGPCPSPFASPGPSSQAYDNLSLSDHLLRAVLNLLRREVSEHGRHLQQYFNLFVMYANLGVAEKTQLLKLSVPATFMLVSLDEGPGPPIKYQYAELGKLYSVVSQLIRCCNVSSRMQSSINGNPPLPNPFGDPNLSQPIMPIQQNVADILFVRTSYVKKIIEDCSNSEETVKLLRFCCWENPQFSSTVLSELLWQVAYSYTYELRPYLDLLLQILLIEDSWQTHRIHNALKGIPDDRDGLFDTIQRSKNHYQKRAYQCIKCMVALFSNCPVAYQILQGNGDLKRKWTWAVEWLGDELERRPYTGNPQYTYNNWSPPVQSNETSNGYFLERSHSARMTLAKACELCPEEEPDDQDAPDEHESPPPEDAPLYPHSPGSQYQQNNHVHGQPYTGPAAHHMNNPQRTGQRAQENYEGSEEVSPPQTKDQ
Chain of UniProt P51784 (P51784 whole entry): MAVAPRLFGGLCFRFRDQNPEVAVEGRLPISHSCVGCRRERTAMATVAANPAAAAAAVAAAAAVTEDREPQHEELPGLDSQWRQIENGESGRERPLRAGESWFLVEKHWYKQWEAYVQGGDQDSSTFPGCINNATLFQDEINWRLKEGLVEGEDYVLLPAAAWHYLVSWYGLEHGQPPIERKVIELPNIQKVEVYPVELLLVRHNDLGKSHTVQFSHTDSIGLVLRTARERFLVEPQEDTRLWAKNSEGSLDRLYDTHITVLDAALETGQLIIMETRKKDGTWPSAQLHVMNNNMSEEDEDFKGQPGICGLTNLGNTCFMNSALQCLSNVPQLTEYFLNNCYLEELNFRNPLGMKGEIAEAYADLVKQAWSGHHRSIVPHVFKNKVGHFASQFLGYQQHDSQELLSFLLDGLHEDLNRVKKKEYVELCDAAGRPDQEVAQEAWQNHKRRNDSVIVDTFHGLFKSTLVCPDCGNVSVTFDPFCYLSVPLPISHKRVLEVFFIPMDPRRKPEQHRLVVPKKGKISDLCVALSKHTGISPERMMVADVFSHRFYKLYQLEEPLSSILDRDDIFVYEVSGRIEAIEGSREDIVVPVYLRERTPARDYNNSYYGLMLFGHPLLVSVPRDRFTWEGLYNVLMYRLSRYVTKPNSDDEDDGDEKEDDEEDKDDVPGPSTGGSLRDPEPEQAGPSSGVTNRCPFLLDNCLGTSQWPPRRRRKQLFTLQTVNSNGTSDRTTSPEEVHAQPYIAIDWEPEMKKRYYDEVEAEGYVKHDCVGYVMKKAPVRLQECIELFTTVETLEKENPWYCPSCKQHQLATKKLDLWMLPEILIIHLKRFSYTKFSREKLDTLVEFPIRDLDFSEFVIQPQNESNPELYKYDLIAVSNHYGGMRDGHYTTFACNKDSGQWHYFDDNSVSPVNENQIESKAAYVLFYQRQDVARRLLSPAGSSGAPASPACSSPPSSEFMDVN
Chain of UniProt O00487 (O00487 whole entry): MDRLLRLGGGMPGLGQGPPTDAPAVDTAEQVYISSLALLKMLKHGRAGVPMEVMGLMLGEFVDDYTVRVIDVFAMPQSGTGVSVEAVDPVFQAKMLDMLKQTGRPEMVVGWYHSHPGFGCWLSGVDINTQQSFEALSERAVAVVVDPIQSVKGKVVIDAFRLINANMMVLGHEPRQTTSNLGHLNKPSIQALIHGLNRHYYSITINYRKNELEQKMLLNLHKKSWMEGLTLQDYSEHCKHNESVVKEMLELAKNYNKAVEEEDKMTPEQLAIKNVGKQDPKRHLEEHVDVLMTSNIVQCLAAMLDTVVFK

CCC1c2ccsc2CCN1C(=O)CCl (centres undefined)
inactive: [1] -0.309 | [2] -0.0357 | [3] -0.266 | [4] -0.306 | [5] -0.0335 | [6] -0.771 | [7] -0.118 | [8] -0.444 | [9] -0.026

From the supplement of paper PMC11732987, “Enantioselective OTUD7B fragment discovery through chemoproteomics screening and high-throughput optimisation” (Communications Chemistry, 2025)
